Several values for one entry are separate records, joined by “and”; a condition that tells them apart may be missing. Equal values may be shown once. Inconclusive results are not listed. A call without a number means that no potency is given here. The source holds several records for some structures; these can differ, active in one and inactive in another. Activity calls are given as the source filed them. Unless noted, calls come from the whole dose curve; as a rule, active = well fitted curve in the direction sought with a large enough effect in the repeat runs; inconclusive = weak or mixed curves; inactive = no such curve, though single readings can be large; an effect the other way counts as inactive or inconclusive.
Legend:
[1] = qHTS assay to identify small molecule agonists of the TGF-beta/Smad signaling pathway - cell viability counter screen (AID 1346829); note: top concentration of the series differs between compounds; nearly all actives have a fitted effect of over 45% in size
Summary of the method: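 CellTiter-Glo luminescence readout; SBE-bla HEK 293T cells, overnight plating, compound 5 hr at 37 C/5% CO2, then bla substrate 2 hr RT, then CellTiter-Glo 30 min RT.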

[2] = qHTS assay to identify small molecule agonists of the TGF-beta/Smad signaling pathway (AID 1346859; active = well fitted activation curve with a large enough effect in the signal ratio in the repeat runs, not every such curve was filed as active; the % refers to the signal ratio; note: series mostly up to about 77 µM)
Summary of the method: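 SBE-bla HEK 293T, 4,000 cells/well, plated o/n; cpd in DMSO, 5 hr, 37 C/5% CO2; B/G FRET substrate 2 hr RT; ex 405, em 460/530 nm.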

[3] = biological target: Thyrotropin-releasing hormone receptor (Homo sapiens) (UniProt P34981); test: qHTS assay to identify small molecule antagonists of the thyrotropin-releasing hormone receptor (TRHR) signaling pathway (AID 1346877; active = well fitted inhibition curve with a large enough effect in the repeat runs, not every such curve was filed as active; note: series mostly up to about 51 µM)
Summary of the method: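 In this cell-based calcium flux format, HEK293 cells expressing TRHR received test compound for 5 min before the agonist TRH (1 nM final). Dye loading lasted 2 h at 37 °C.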

[4] = biological target: Thyrotropin-releasing hormone receptor (Homo sapiens) (UniProt P34981); test: qHTS assay to identify small molecule agonists of the thyrotropin-releasing hormone receptor (TRHR) signaling pathway (AID 1346891; calls by dose curve; note: series mostly up to about 58 µM)
Summary of the method: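 Intracellular calcium rise, read as fluorescence every second for 3 min, served as the agonist signal in dye-loaded HEK293 cells expressing TRHR; each compound ran at 15 concentrations in triplicate.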

[5] = Human pregnane X receptor (PXR) small molecule agonists, qHTS cell viability counter screen (AID 1346977); note: nearly all actives have a fitted effect of over 50% in size
Summary of the method: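 PXR-Luc HepG2, 2,000 cells/well, 5% charcoal-stripped FBS; 5hr settle; cpd 24hr, 37C/5% CO2; CellTiter-Fluor at 23hr, read 1hr later (fluorescence).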

[6] = Caspase-3/7 induction in HepG2 cells by small molecules, qHTS assay (AID 1346978); note: nearly all actives have a fitted effect of over 15% in size
Summary of the method: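 Wild-type HepG2 cells, 2,000/well, settled 5 hr at 37 C and 5% CO2, then compound-treated for 17 hr; caspase-3/7 activity read by luminescent Caspase-Glo 3/7 after 30 min at room temperature.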

[7] = Caspase-3/7 induction in CHO-K1 cells by small molecules, qHTS cell viability counter screen (AID 1346979); note: nearly all actives have a fitted effect of over 35% in size; note: potency is the fitted concentration of half-maximal effect
Summary of the method: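 Cells (CHO-K1, wild type) are plated at 1,500 per well and incubated 5hr. Test compounds in DMSO are then pinned in, followed by 16hr at 37C and 5% CO2. Viability is read by CellTiter-Fluor fluorescence after 1hr.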

[8] = Caspase-3/7 induction in CHO-K1 cells by small molecules, qHTS assay (AID 1346980); note: nearly all actives have a fitted effect of over 15% in size
Summary of the method: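 Wild-type CHO-K1 cells exposed to compounds for 17hr at 37 C, 5% CO2. Caspase-3/7 activity then measured by Caspase-Glo 3/7 luminescence after 30min at room temperature.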

[9] = Caspase-3/7 induction in HepG2 cells by small molecules, qHTS cell viability counter screen (AID 1346981); note: series mostly up to about 92 µM; nearly all actives have a fitted effect of over 30% in size
Summary of the method: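 Counter screen for cytotoxicity: HepG2 exposed 16 hr to compounds, then CellTiter-Fluor viability signal (fluorescence, 1 hr reagent incubation).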

[10] = biological target: Nuclear receptor subfamily 1 group I member 2 (Homo sapiens) (UniProt O75469); test: Human pregnane X receptor (PXR) small molecule agonists, qHTS assay (AID 1346982); note: nearly all actives have a fitted effect of over 35% in size; note: potency is the fitted concentration of half-maximal effect
Summary of the method: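 Luminescence (ONE-Glo, 30 min RT) after 24 hr compound exposure of PXR-Luc HepG2 cells; cells rested 5 hr post-plating in 5% charcoal-stripped FBS medium.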

Sequence of Nuclear receptor subfamily 1 group I member 2 (Homo sapiens) (O75469 whole entry, looked up): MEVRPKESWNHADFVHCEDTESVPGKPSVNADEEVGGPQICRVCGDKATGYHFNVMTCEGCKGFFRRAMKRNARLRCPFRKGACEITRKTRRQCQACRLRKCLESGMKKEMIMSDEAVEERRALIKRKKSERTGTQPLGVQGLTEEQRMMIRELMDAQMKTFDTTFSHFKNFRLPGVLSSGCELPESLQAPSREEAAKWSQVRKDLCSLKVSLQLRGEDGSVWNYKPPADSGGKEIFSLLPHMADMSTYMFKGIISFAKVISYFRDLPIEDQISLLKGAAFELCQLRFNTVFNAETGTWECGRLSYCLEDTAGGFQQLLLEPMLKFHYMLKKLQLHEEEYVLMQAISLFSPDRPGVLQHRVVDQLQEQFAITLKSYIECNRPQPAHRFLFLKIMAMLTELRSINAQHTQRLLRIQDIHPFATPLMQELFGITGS
Sequence of Thyrotropin-releasing hormone receptor (Homo sapiens) (P34981 whole entry, looked up): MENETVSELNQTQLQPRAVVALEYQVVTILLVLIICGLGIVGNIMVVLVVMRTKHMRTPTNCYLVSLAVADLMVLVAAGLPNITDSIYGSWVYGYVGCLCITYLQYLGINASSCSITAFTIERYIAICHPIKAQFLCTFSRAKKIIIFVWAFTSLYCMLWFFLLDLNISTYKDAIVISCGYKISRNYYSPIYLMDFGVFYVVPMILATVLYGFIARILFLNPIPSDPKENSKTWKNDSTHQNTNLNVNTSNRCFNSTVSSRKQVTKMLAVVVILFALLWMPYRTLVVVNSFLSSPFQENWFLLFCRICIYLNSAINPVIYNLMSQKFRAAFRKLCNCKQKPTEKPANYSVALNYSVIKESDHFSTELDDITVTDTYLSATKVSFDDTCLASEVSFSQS

SMILES	Potency [1]	outcome [2]	Potency [3]	outcome [4]	Potency [5]	Potency [6]	Potency [7]	outcome [8]	Potency [9]	Potency [10]
CC(C)(C)[C@@H](O)[C@@H](Cc1ccc(Cl)cc1)n1cncn1	inactive	inactive	inactive	inactive	inactive	inactive	inactive	inactive	inactive	34.1 µM (active)
CCc1cccc(C)c1N	inactive	inactive	inactive	inactive	inactive	inactive	inactive	inactive	inactive	59.2 µM (active) and inactive
OCC(CO)(CBr)CBr	inactive	inactive	inactive	inactive	inactive	inactive	inactive	inactive	inactive	inactive
C[Si](O[Si](C)(C)C)O[Si](C)(C)C	inactive	inactive	inactive	inactive	inactive	inactive	inactive	inactive	inactive	inactive
OC[C@H]1O[C@@](CO)(O[C@H]2O[C@H](CO)[C@@H](O)[C@H](O)[C@H]2O)[C@@H](O)[C@@H]1O	inactive	inactive	inactive	inactive	inactive	inactive	inactive	inactive	inactive	inactive and 27.3 µM (active)
Cc1ccc(N(C)C)cc1	inactive	inactive	inactive	inactive	inactive	inactive	inactive	inactive	inactive	inactive
CCC(O)OC(O)CC (centres undefined)	inactive	inactive	inactive	inactive	inactive	inactive	inactive	inactive	inactive	inactive
O=[N+]([O-])c1ccc(/C=C/c2ccc([N+](=O)[O-])cc2S(=O)(=O)O)c(S(=O)(=O)O)c1	inactive	inactive	inactive	inactive	inactive	inactive	inactive	inactive		inactive
C=CCOC(=O)c1ccccc1C(=O)OCC=C	inactive	inactive	inactive	inactive	inactive	inactive	inactive	inactive	inactive	inactive
C=CCNC(N)=S	inactive	inactive	inactive	inactive	inactive	inactive	inactive	inactive	inactive	inactive
CCCCCC(N)=O	inactive	inactive	inactive	inactive	inactive	inactive	inactive	inactive	inactive	inactive
CC(c1cc2ccccc2s1)N(O)C(N)=O (centres undefined)	inactive	inactive	inactive	inactive	inactive	inactive	inactive	inactive	inactive	34.4 µM (active) and inactive
O=C1CCC(N2C(=O)c3ccccc3C2=O)C(=O)N1 (centres undefined)	inactive	inactive	inactive	inactive	inactive	inactive	inactive	inactive	inactive	inactive
c1c[nH]cn1	inactive	inactive	inactive	inactive	inactive	inactive	inactive	inactive	inactive	inactive
O=S(=O)(O)c1ccc2ccccc2c1	inactive	inactive	inactive	inactive	inactive	inactive	inactive	inactive	inactive	inactive
O=C=NCCCCCCN=C=O	inactive	inactive	inactive	inactive	inactive	inactive	53.3 µM (active) and inactive	inactive	inactive	47.5 µM (active) and inactive
CCCCOC(=O)COc1ccc(Cl)cc1Cl	inactive	inactive	inactive	inactive	inactive	inactive	inactive	inactive	inactive	inactive
CC(C)(N)CO	inactive	inactive	inactive	inactive	inactive	inactive	inactive	inactive	inactive	60.9 µM (active) and inactive
O=c1[nH]c(=O)n([C@H]2C[C@H](O)[C@@H](CO)O2)cc1Br	inactive	inactive	inactive	inactive	inactive	inactive	inactive	inactive	inactive	12.4 µM (active) and inactive
CCCCN(CCCC)CCCC	inactive	inactive	inactive	inactive	inactive	inactive	inactive	inactive	inactive	inactive
O=C(O)c1ccc(C(=O)O)cc1	inactive	inactive	inactive	inactive	inactive	inactive	inactive	inactive	inactive	inactive
CC(=O)CC(=O)Nc1ccccc1C	inactive	inactive	inactive	inactive	inactive	inactive	inactive	inactive	inactive	inactive
O=c1[nH]c(=O)n([C@H]2CCCO2)cc1F	inactive	inactive	inactive	inactive	inactive	inactive	inactive	inactive	inactive	inactive
O=C(Oc1ccccc1)c1ccccc1	inactive	inactive	inactive	inactive	inactive	inactive	inactive	inactive	inactive	inactive

SMILES	Potency [1]	outcome [2]	Potency [3]	outcome [4]	Potency [5]	Potency [6]	Potency [7]	outcome [8]	Potency [9]	Potency [10]
CC(=O)OCC(=O)[C@@]12N=C(C)O[C@@H]1C[C@H]1[C@@H]3CCC4=CC(=O)C=C[C@]4(C)[C@H]3[C@@H](O)C[C@@]12C	inactive	inactive	inactive	inactive	inactive	inactive	inactive	inactive	inactive	17.2 µM (active)
CC(=O)c1ccccc1	inactive	inactive	inactive	inactive	inactive	inactive	inactive	inactive	inactive	inactive
O=C(O)c1ccccc1C(c1ccc(O)cc1)c1ccc(O)cc1	inactive	inactive	inactive	inactive	inactive	inactive	inactive	inactive	inactive	2.44 µM (active) and inactive
C#CCN(C)Cc1ccccc1	inactive	inactive	inactive	inactive	inactive	inactive	inactive	inactive	inactive	inactive
OCCOCCOCCO	inactive	inactive	inactive	inactive	inactive	inactive	inactive	inactive	inactive	63.4 µM (active) and inactive
O=C(OCCOCCOC(=O)c1ccccc1)c1ccccc1	inactive	inactive	inactive	inactive	inactive	inactive	inactive	inactive	inactive	inactive
CCCCCCCC(=O)OC	inactive	inactive	inactive	inactive	inactive	inactive	inactive	inactive	inactive	inactive
CCCCCCCCCCCCCCO	inactive	inactive	inactive	inactive	inactive	inactive	inactive	inactive	inactive	inactive
COc1ccc2cc([C@H](C)C(=O)O)ccc2c1	inactive	inactive			inactive			inactive	inactive	
C#C[C@]1(O)CC[C@H]2[C@@H]3CCC4=CC(=O)CC[C@@H]4[C@H]3CC[C@@]21C	inactive	inactive			inactive	inactive	61.1 µM (active)	inactive	inactive	48.6 µM (active)
O=C(O)CCCCCCCCCCC(=O)O	inactive	inactive			inactive	inactive	inactive	inactive	inactive	inactive
CCOC(=O)NNc1nncc2ccccc12	inactive	inactive			inactive	inactive	inactive	inactive	inactive	inactive
c1ccc(OCCOc2ccccc2)cc1	inactive	inactive			inactive	inactive	inactive	inactive	inactive	61.1 µM (active) and 24.3 µM (active)
CCN(CC)c1ccc(C(=O)c2ccccc2C(=O)O)c(O)c1	inactive		inactive	inactive	inactive	inactive		inactive	inactive	27.4 µM (active) and 19.3 µM (active)
CCCCCCCCC/C=C/CC1CC(=O)OC1=O (centres undefined)	inactive	inactive			inactive	inactive	inactive	inactive	inactive	inactive
O=C(O)c1cc(C(=O)O)cc(S(=O)(=O)O)c1	inactive	inactive			inactive	inactive	inactive	inactive	inactive	inactive
O=C(O)CC(C(=O)O)C(CC(=O)O)C(=O)O (centres undefined)	inactive	inactive			inactive	inactive	inactive	inactive	inactive	inactive
C[C@H]1C[C@@H]2[C@H]([C@@H](O)C[C@@]3(C)[C@H]2CC[C@]3(O)C(=O)CO)[C@@]2(C)C=CC(=O)C=C12	inactive	inactive			inactive	inactive	inactive	inactive	inactive	
c1ccc2scnc2c1	inactive	inactive			inactive	inactive	inactive	inactive	inactive	inactive
CCCCCCOCCO	inactive	inactive			inactive	inactive	inactive	inactive	inactive	inactive
ON=C1CCCCC1	inactive	inactive			inactive	inactive	inactive	inactive	inactive	inactive
CCCCCCCCCCCCOCCO	inactive	inactive	inactive	inactive	inactive	inactive		inactive	inactive	61.1 µM (active) and inactive
CC(C)CC(=O)CC(C)C	inactive	inactive			inactive	inactive	inactive	inactive	inactive	inactive
CC(=O)Nc1cccc(O)c1	inactive	inactive			inactive	inactive	inactive	inactive	inactive	inactive
